Screening data from PubChem.
Most compounds without a hit are left out; they make up all but 0.89% or so of the library.
MEP2 TOR yeast: modulators of MEP2-GFP levels in yeast, primary screen, S. cerevisiae, multiplex flow cytometry, MLPCN library. AID 2016, 2009. hit rate 0.51% among 330,000. S. cerevisiae MEP2-GFP strain, 3 h; 100% = DMSO control level. GFP response vs DMSO, % at 10 µM;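 active means GFP response versus DMSO above a set limit, roughly screen mean plus 3 SD, cut at about 180% in these data; inconclusive means fewer than 70 cells counted for a yeast strain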;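 further: median GFP fluorescence of the barcode-gated MEP2-GFP cells per well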
AGP1 TOR yeast: modulators of AGP1-GFP expression in yeast TOR pathway, primary screen, cell-based, multiplex flow cytometry, S. cerevisiae, MLPCN library | hit rate 0.02% among 320,000 | 3 h; GFP as percent of DMSO wells | GFP response vs DMSO, % at 10 µM | AID 2066, 2009;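 active means GFP response relative to DMSO above a set limit, near screen average plus 3 SD, cut at about 150% in these data; inconclusive means fewer than 70 cells counted for the yeast strain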;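 further: median GFP channel fluorescence of the gated AGP1 strain per well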
LAP4 TOR yeast: modulators of LAP4-GFP expression in yeast, primary screen, S. cerevisiae, multiplex flow cytometry, MLPCN library. GFP response vs DMSO, % at 10 µM. AID 2023, 2009. hit rate 0.34% among 320,000. 3 h; median GFP as percent of DMSO wells;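 active means GFP response vs DMSO above a set limit, about the screen mean plus 3 SD, cut at about 150% in these data; inconclusive means under 70 cell events counted for the yeast strain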
CIT2-GFP yeast: modulators of CIT2-GFP expression in yeast, primary screen, S. cerevisiae, GFP fusion, multiplex flow cytometry, MLPCN library. hit rate 0.065% among 320,000. GFP response vs DMSO, % at 10 µM. AID 2029, 2009. S. cerevisiae CIT2-GFP strain, 3 h; 100 means same as DMSO wells;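 active means GFP response relative to DMSO above a set limit, near the screen mean plus 3 SD, cut at about 150% in these data; inconclusive means Fewer than 70 cells measured for a yeast strain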;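 further: ratio of well median GFP fluorescence to mean of DMSO wells on the plate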
RPL19A TOR yeast: RPL19A-GFP expression modulators in yeast, primary screen, cell-based, S. cerevisiae, multiplex flow cytometry, MLPCN; S. cerevisiae RPL19A-GFP strain, 3 h; stronger effect = lower value; percent response vs DMSO, % at 10 µM; hit rate 0.3% among 330,000; AID 2025, 2009;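 active means percent response vs DMSO below 50%; inconclusive means fewer than 70 events counted for the yeast strain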;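 further: median channel GFP fluorescence of the barcoded RPL19A-GFP strain; lower means less RPL19A-GFP as with rapamycin TOR inhibition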
Numbers stand for hits; 0 = inactive; ? = inconclusive; - = not tested or not shown; [ ] = remark or other dose.

SMILES	MEP2 TOR yeast	AGP1 TOR yeast	LAP4 TOR yeast	CIT2-GFP yeast	RPL19A TOR yeast
COC(=O)CC1C(=O)NC(C)=C1C(=O)OC (stereo not given)	0	0	0	0	0
Cc1cccc(OCc2nnc(SCC(=O)N3c4ccccc4Sc4ccc(Cl)cc43)o2)c1	0	0	0	0	0
COc1ccc(OCCCC(=O)Nc2nc(-c3ccccn3)cs2)cc1	0	0	0	0	0
Oc1c(C(c2ccccc2Cl)N2CCCC2)ccc2cccnc12 (stereo not given)	0	0	0	0	0
Cc1[nH]c(=O)[nH]c(=O)c1Cc1cccc2ccccc12	323[may fluoresce violet]	?	0	?	48[may fluoresce violet]
O=C(Nc1cccnc1)c1ccc(-c2ccc(Cl)cc2)o1	0	0	245	0	0
COc1ccccc1NC1=C(C)C(=O)CC1	314.7[may fluoresce violet]	0	0	?	0
Nc1ccc(S(=O)(=O)NC2(C(F)(F)F)NC(=O)N(c3ccccc3Cl)C2=O)cc1 (stereo not given)	0	0	0	0	0
CN(CC(=O)Nc1ccccc1Cl)C(=O)COC(=O)CCN1C(=O)C2CC=CCC2C1=O (stereo not given)	0	0	0	0	0
CC(C)(O)CNC(=O)Nc1ccc(Cl)c(Cl)c1	0	?	0	?	30[may fluoresce violet]
CCc1c(C)c2cc(Cl)c(O)c(CN(C)C)c2oc1=O	193.3	0	0	0	0
Nc1ncnc2c1CCC2	213[may fluoresce violet]	0	0	?	0
COc1cccc(C(=O)C2CCCN(Cc3cn[nH]c3C3CCCCC3)C2)c1 (stereo not given)	0	0	0	0	0
COc1ccc(OC)c(C2=Nn3c(nnc3-c3cc(OC)c(OC)c(OC)c3)SC2)c1	0	0	0	0	0
COc1cc(C)c(C)cc1S(=O)(=O)N1CCCCC1c1cccnc1 (stereo not given)	207	0	0	0	0
Cc1cccc(/C=C/c2onc(C)c2[N+](=O)[O-])n1	0	0	203.8	0	0
Cc1cccc(Nc2nc(N)c([N+](=O)[O-])c(NCc3ccco3)n2)c1	0	0	0	0	0
CC(=O)Nc1cccc(NC(=O)CSc2nc(C3CC3)nc3ccccc23)c1	0	0	0	0	0
C/C(=N\NC(=O)c1nonc1N)c1cccs1	233	0	0	0	0
O=S(=O)(c1ccc(Cl)cc1)c1snnc1-c1ccccc1	0	-	165	0	0
CC(OC(=O)c1ccco1)C(=O)Nc1ncc(Cl)cc1Cl (stereo not given)	0	0	0	0	0
CCOc1ccc(-n2c(-c3ccccc3)nnc2-c2ccccc2)cc1	252[may fluoresce violet]	-	0	?	45[may fluoresce violet]
CC(=O)c1ccccc1NCC(=O)Nc1ccc(C)cc1	299	0	226	217	0
Cc1ccc(S(=O)(=O)Cn2nnnc2C(CC(C)C)N2CCN(c3ccccc3)CC2)cc1 (stereo not given)	0	0	0	0	0
O=C1CCCCC1c1cccc2ccccc12 (stereo not given)	177[may fluoresce violet]	0	0	?	0
SMILES	MEP2 TOR yeast	AGP1 TOR yeast	LAP4 TOR yeast	CIT2-GFP yeast	RPL19A TOR yeast
O=C(CC1C(=O)NCCN1Cc1c(F)cccc1Cl)NCCc1ccccn1 (stereo not given)	0	0	0	0	0
O=C(Cn1[nH]c(=O)c2ccccc2c1=O)N1CC=C(c2ccccc2)CC1	441.1[may fluoresce violet]	?	0	?	0
CCOC(=O)c1c(O)c2cccc3c2n(c1=O)CC3	347[may fluoresce violet]	?	0	?	32[may fluoresce violet]
COc1ccc(C(=O)N2CCN(c3ccccc3)CC2)cc1S(=O)(=O)N1CCOCC1	?	?	0	?	24.2[may fluoresce violet]
CN(C)c1ncc(S(=O)(=O)c2ccc(Cl)cc2)c(-c2ccccc2)n1	0	0	0	0	0
CCOC(=O)c1[nH]c2ccc(OC)cc2c1NC(=O)c1ccccc1C(=O)O	0	0	0	0	0
O=S(=O)(/N=C(/c1ccc(Cl)cc1)N1CCOCC1)c1ccc(Cl)cc1	279[may fluoresce violet]	?	0	?	-
Cc1cccc(CSCc2ccc(C(=O)NC(C)C)o2)c1	258.6	0	0	0	0
COc1ccc(NC(=O)Cc2c[nH]c3ccccc23)cc1S(=O)(=O)N1CCOCC1	0	0	0	0	0
CCOc1ccc(S(=O)(=O)NCc2ccccn2)cc1NC(=O)c1ccccc1	0	0	0	0	0
Cc1onc(-c2ccccc2)c1C(=O)N1CCN(c2ncccc2C(F)(F)F)CC1	0	0	0	153.8[may fluoresce green]	0
CCN1C(=O)N[C@H](c2ccc(Br)cc2)C(C(=O)OC)=C1C	0	0	0	0	0
CCOc1cc(/C=C2\SC(=NC)N(C)C2=O)c(Br)cc1OC(C)=O	197[may fluoresce violet]	?	0	?	41[may fluoresce violet]
Cc1cc(C(=O)CSc2nnc(-c3ccncc3)n2-c2ccccc2)c(C)n1C	283[may fluoresce violet]	?	0	?	15[may fluoresce violet]
Clc1ccc2nc(N3CCNCC3)nc(-c3ccccc3)c2c1	?	?	?	?	39[may fluoresce violet]
Cc1ccc(S(=O)(=O)N2CCC(c3nc4c(nnn4Cc4ccccc4)c(=O)[nH]3)CC2)cc1	0	0	0	0	0
O=c1c2ccccc2sn1-c1ccccc1	223.9[may fluoresce violet]	0	0	?	0
Cc1ccc(S(=O)(=O)N2CCc3ccccc3C2CC(=O)O)cc1 (stereo not given)	?	?	0	?	23[may fluoresce violet]
O=C(O)CNC(=O)c1ccc(OC(F)F)cc1	0	0	0	0	0
N#Cc1c(N)n(-c2ccc(N)cc2)c2nc3ccccc3nc12	0	0	0	0	0
O=C1ON=C(c2ccccc2)/C1=C/c1ccc(O)c(O)c1	0	0	0	0	0
Cc1ccc(S(=O)(=O)CCC(=O)OCC(=O)c2ccc(C)c(C)c2)cc1	0	0	0	0	0
COCC(C)OC(=O)/C(C#N)=C\c1coc2ccc(C)cc2c1=O (stereo not given)	302.9[may fluoresce violet]	0	0	?	0
Cc1ccc(CNC(=O)Nc2ccc(F)cc2F)n1C	0	0	0	0	0
Cc1nc2ccc(CN(C)c3ccc(C(=O)N[C@@H](CCC(=O)O)C(=O)O)s3)cc2c(=O)[nH]1	0	0	0	0	0
SMILES	MEP2 TOR yeast	AGP1 TOR yeast	LAP4 TOR yeast	CIT2-GFP yeast	RPL19A TOR yeast
CCc1ccc(C(=O)N2CCN(c3ccc(NC(=O)c4cccnc4)cc3)CC2)cc1	0	0	0	0	0
O=C(COc1c(Br)cc(Br)c2cccnc12)N1CCCCC1	0	0	0	0	0
CCN(CC)C(=O)Oc1ccc(Cl)c2cccnc12	0	0	0	0	0
CCOC(=O)c1cc2ccc(OC)c(OC)c2c(=O)s1	211.4[may fluoresce violet]	-	0	?	0
COc1cccc(-c2cc(C(F)(F)F)n3nc(C(=O)Nc4c(C)n(C)n(-c5ccccc5)c4=O)cc3n2)c1	0	0	0	0	0
COC(=O)[C@H](Cc1ccccc1)NC(=O)c1ccc2ccccc2n1	0	0	0	0	0
Cc1oc2c(CN3CCCC(C)C3)c(O)ccc2c(=O)c1-c1ccccc1 (stereo not given)	253	0	0	0	0
